Data on 14 compounds can be found in PubChem BioAssay (NCI).

Holding throughout (assay): NCI-60 one-dose screen, 48 h (100 = growth as untreated, 0 = no growth, -100 = all killed)
Holding throughout (conditions): 10 µM unless noted

In assay [1] the test system is NCI-H23 lung.
Assay [2] concerns NCI-H226 lung.
Assay [3] deals with NCI-H322M lung.
Assay [4] relates to HOP-62 NSCLC.
In assay [5] the test system is NCI-H460 lung.
Assay [6] relates to HOP-92 NSCLC.
In assay [7] the test system is NCI-H522 lung.
For assay [8], the system named is A549/ATCC NSCLC.
The test system of assay [9] is 786-0 renal.
Assay [10] deals with COLO 205 colon.
The subject of assay [11] is DU-145 prostate.
Assay [12] concerns K-562 leukemia.
Assay [13] relates to MALME-3M melanoma.
The subject of assay [14] is MDA-MB-231 breast.
The subject of assay [15] is RXF 393 renal.
For assay [16], the system named is SF-268 CNS.
Assay [17] has as its system SF-295 CNS.
For assay [18], the system named is SF-539 CNS.
Assay [19] has as its system UACC-257 melanoma.
In assay [20] the test system is M14 melanoma.

Molecules are shown by their SMILES. The panel holds about 83,000 compounds, 20% with a hit somewhere; the sample as a whole holds those more often.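 96-well plates, one dose, 48 hours. Percent growth reported; active if below 10.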 Values without a mark were called inactive. Calls of active or inactive are those of the source.

`O=c1[nH]cnc2nc[nH]c12`: the growth in [1] was 113%; in assay [2] it was 98.9%; in [3], 94.9%; in [4], 106%; in assay [5], 103%; in assay [6] it was 104%. Besides, the growth in assay [7] was 99.2%; in [8] it was 105%; in [9], 114%; in assay [10], 112%; in [11], 170%; in assay [12], 49.3%. In addition, the growth was 110% in assay [13]; 99% in assay [14]; 107% in assay [15]; 147% in assay [16]; 93.8% in assay [17]; 97.3% in assay [18]. Moreover, the growth was 117% in assay [19] and 109% in [20].
In the case of `CNC(=O)c1cc(Oc2ccc(NC(=O)c3[nH]c(SC)nc3-c3ccc(F)cc3)cc2)ccn1`, the growth is 75.4% in assay [1]; 81.7% in [2]; 85.4% in assay [3]; 95% in assay [4]; 72.6% in [5]; 70.6% in [6]. In addition, the growth in assay [7] is 68%; in assay [8], 72.2%; in assay [9], 78.1%; in assay [10] it was 7.33% (active); in assay [11], 59.6%; in assay [12] it was 7.07% (active). The growth in [13] was -7.31% (active); in [14], 62.9%; in [15], 70.9%; in assay [16] it was 72.5%; in assay [17], 46.3%; in assay [18] it was 65.5%. Further, the growth in assay [19] is 33.1%; in assay [20] it was 12.7%.
As to `Cc1cc(C)cc(NC(=O)Cn2nncc2CN2C(=O)CSC2=O)c1`, the growth in [1] is 97.5%; in [2] it was 104%; in [3], 109%; in assay [4] it was 102%; in assay [5], 107%; in [6], 124%. The growth is 94.5% in assay [7]; 102% in [8]; 108% in assay [9]; 108% in assay [10]; 109% in [11]; 101% in [12]. The growth in assay [13] is 100%; in assay [14], 97.5%; in [15] it was 113%; in assay [16], 101%; in assay [17], 103%; in assay [18], 94.7%. Moreover, the growth in assay [19] is 97.3%; in [20], 106%.
As to `COc1ccc([C@@H]2[C@@H](Cl)C(=O)N2c2cc(OC)c(OC)c(OC)c2)cc1C`, the growth in [1] was 25.3%; in assay [2], 53.9%; in [3] it was 35.3%; in assay [4], 23.3%; in [5] it was 9.34% (active); in assay [6], 76%. Besides, the growth was 10.2% in [7]; 23.6% in assay [8]; 7.98% (active) in [9]; -57% (active) in [10]; 12.9% in [11]; 9.59% (active) in [12]. The growth is 76% in assay [13]; 18.3% in [14]; 19.8% in assay [15]; 30.2% in assay [16]; 15.7% in assay [17]; 3.27% (active) in assay [18]. The values for the growth in assay [19] and in assay [20] were 80.7% and 11.7%, respectively.
Turning to `COc1ccc(/C=C(/C(=O)N2CCN(c3ccccc3)CC2)c2cc(OC)c(OC)c(OC)c2)cc1N`, the growth was 39.4% in [1]; 40.5% in [2]; 49.8% in [3]; 30.4% in assay [4]; 6.98% (active) in assay [5]; 92.2% in [6]. Also, the growth was 3.2% (active) in assay [7]; 24% in assay [8]; 25.7% in [9]; -21.2% (active) in assay [10]; 15.2% in assay [11]; 6.11% (active) in [12]. Further, the growth in assay [13] is 66.3%; in [14], 22.1%; in [15] it was -1.82% (active); in assay [16], 46.6%; in assay [17], 7.2% (active); in [18], -17.4% (active). For the same compound, the values for the growth in assay [19] and in [20] were 69.2% and 1.47% (active), respectively.
As for `COC1=CC(c2ccc[nH]2)=N/C1=C\c1[nH]c(C)c(C(=O)CCCCCCCCC(=O)O[C@H]2CC[C@H]3C4CCc5cc(O)ccc5C4CC[C@]23C)c1C` (stereo not given in full), the growth in assay [1] was 40.3%; in assay [2], 24.9%; in assay [3] it was 51.5%; in [4], 50.7%; in assay [5], 14.9%; in assay [6], -14.6% (active). The growth in [7] is 15%; in assay [8] it was 4.12% (active); in assay [9] it was 19.9%; in assay [10], 18.5%; in [11] it was 32.2%; in assay [12] it was 13.1%. Also, the growth was 40.5% in [13]; 3.86% (active) in assay [14]; 52.5% in assay [15]; 38.7% in [16]; 28.8% in [17]; 32.5% in [18]. Also, the growth was 49.2% in assay [19] and -35.7% (active) in assay [20].
On to `O=C(CCc1nc2sc3c(c2c(=O)[nH]1)CCC3)NCc1cn(-c2ccccc2)nc1-c1ccccc1`, for which the growth is 66.2% in [1]; 92.2% in assay [2]; 92.8% in [3]; 80.8% in assay [4]; 1.28% (active) in assay [5]; 95.9% in assay [6]. Besides, the growth in assay [7] was 78.9%; in assay [8], 16.5%; in assay [9], 98.4%; in [10] it was 75.7%; in [11] it was 48.7%; in assay [12] it was 84.6%. Further, the growth was 47.7% in assay [13]; 11.4% in assay [14]; 48.8% in assay [15]; 65.3% in assay [16]; 46.2% in [17]; 83.3% in assay [18]. Also, the figures for the growth in assay [19] and in assay [20] were 98.5% and 74.5%, respectively.
As for `CCN1CCN(Cc2ccc(NC(=O)c3nc4ccc5[nH]ncc5c4c4c3CCCC4)cc2C(F)(F)F)CC1`, the growth is 74.6% in [1]; 60.3% in [2]; 2.39% (active) in assay [3]; -29.8% (active) in assay [4]; -73.4% (active) in assay [5]; 44.9% in assay [6]. Further, the growth in assay [7] was -76.9% (active); in [8], 6.07% (active); in assay [9], -88.6% (active); in assay [10], -76.7% (active); in assay [11] it was -57.8% (active); in assay [12], -44.5% (active). Besides, the growth in assay [13] was -79.3% (active); in [14] it was -72.1% (active); in [15], -87.4% (active); in [16], 27.4%; in assay [17], -54.2% (active); in assay [18], -93.7% (active). The growth in [19] was -63.9% (active); in assay [20], -75.4% (active).
Turning to `COc1cccc(CC(C)=C(c2ccc(OCCCN(C)C)cc2)c2ccc(OCCCN(C)C)cc2)c1`, the growth in [1] is -66.9% (active); in assay [2], -18.9% (active); in [3] it was -95% (active); in [4], -81% (active); in assay [5], -90.2% (active); in [6], -53% (active). Moreover, the growth is -77.3% (active) in assay [7]; -81.5% (active) in [8]; -85.6% (active) in assay [9]; -74.1% (active) in assay [10]; -94.4% (active) in assay [11]; -67.5% (active) in assay [12]. Besides, the growth is -87% (active) in assay [13]; -82.2% (active) in assay [14]; -89.5% (active) in assay [15]; -81.8% (active) in assay [16]; -68.2% (active) in assay [17]; -91.6% (active) in [18]. Also, the growth was -82.3% (active) in assay [19] and -80% (active) in [20].
With `C/C=C(\C)C(C(=O)NC1CCCCC1)N(C(=O)C1CCc2cc(F)ccc2O1)c1ccc([N+](=O)[O-])cc1` (stereo not given), the growth is 91.9% in assay [1]; 72.5% in assay [2]; 92.8% in [3]; 87.3% in [4]; 82.5% in assay [5]; 92.6% in [6]. For the same compound, the growth in assay [7] was 81.9%; in assay [8], 79.1%; in assay [9], 90.1%; in assay [10], 98.7%; in assay [11], 105%; in assay [12], 80.7%. Also, the growth in assay [13] was 92.4%; in [14], 77.7%; in assay [15], 98.4%; in assay [16] it was 87%; in [17], 82.5%; in assay [18], 92.8%. In addition, the growth is 93% in [19] and 82.4% in assay [20].
On to `CN1CCN(Cc2ccc(NC(=O)c3cncc(C#Cc4cnc5cccnn45)c3)cc2C(F)(F)F)CC1`, for which the growth in assay [1] is -7.84% (active); in assay [2], -3.9% (active); in assay [3], 6.52% (active); in assay [4], -6.79% (active); in [5], -12.6% (active); in assay [6], -9.42% (active). In addition, the growth in assay [7] is -37.1% (active); in assay [8] it was 4.87% (active); in assay [9] it was 6.51% (active); in assay [10], -48.1% (active); in assay [11], 3.43% (active); in assay [12], 2.91% (active). Besides, the growth in [13] is -46.5% (active); in assay [14], -14.4% (active); in assay [15], -56.3% (active); in assay [16] it was -27.9% (active); in assay [17] it was 28.6%; in assay [18], -47.9% (active). In addition, the growth in [19] was 3.46% (active); in assay [20] it was -33.5% (active).
Regarding `CCN(CC)C(Cl)=Nc1ccc(Cl)cc1`, the growth in assay [1] is 104%; in assay [2], 96.2%; in [3] it was 103%; in assay [4], 99.8%; in assay [5] it was 106%; in [6], 108%. Besides, the growth in assay [7] was 91.1%; in assay [8], 97.3%; in assay [9], 99.8%; in assay [10] it was 103%; in assay [11], 119%; in [12] it was 121%. The growth in [13] was 116%; in assay [14] it was 102%; in assay [15], 107%; in [16], 106%; in assay [17], 97.1%; in [18], 106%. Moreover, the figures for the growth in [19] and in assay [20] were 98.8% and 107%, respectively.
As to `CCCCn1c(C)nc2ccc(Nc3nc(Cl)nc4nc[nH]c34)cc21`, the growth in [1] is 75.3%; in assay [2], 62.4%; in assay [3] it was 82.5%; in assay [4], 66.1%; in assay [5] it was 70.9%; in assay [6], -11.2% (active). The growth in assay [7] was 73.2%; in assay [8], 81.4%; in [9], 55.4%; in assay [10] it was 86.8%; in [11], 80.3%; in [12], 69.8%. Moreover, the growth in assay [13] was 78.1%; in assay [14] it was 64.8%; in assay [15], 62.9%; in [16], 76%; in assay [17], 76.3%; in [18], 79.9%. In addition, the growth is 92.5% in assay [19] and 68.3% in assay [20].
For the compound `CCOC(=O)C1=C(C)NC(SCc2nnc(-c3ccc(Cl)cc3)o2)=NC1c1ccc(Br)cc1` (stereo not given), the growth in [1] was 75.7%; in assay [2], 78.9%; in assay [3], 86.4%; in [4] it was 86.9%; in assay [5], 80.4%; in [6], 57.8%. The growth was 67.6% in assay [7]; 62.4% in [8]; 84.9% in assay [9]; 77.6% in assay [10]; 84.3% in assay [11]; 60.7% in assay [12]. Besides, the growth is 83.1% in assay [13]; 59.8% in assay [14]; 75% in assay [15]; 86.6% in assay [16]; 73.6% in assay [17]; 88.7% in [18]. The growth in assay [19] is 73%; in assay [20], 74%.
